Screening data: PubChem, several laboratories
Only some compounds are listed: those with a hit (about 2.7% of all), similar ones and a draw of the others.
ATG4B inh – ATG4B protease inhibitors, primary screen, biochemical, fluorescence, uHTS; inhibition, % at 8.33 µM; Cysteine protease ATG4B (Homo sapiens), Q9Y4P1; 0.51% of 340,000 active; ATG4B cleavage of LC3-PLA2, NBD-HPC fluorescence, 1 h; in the data active = inhibition above about 40%
Target sequence (Q9Y4P1 whole entry, looked up): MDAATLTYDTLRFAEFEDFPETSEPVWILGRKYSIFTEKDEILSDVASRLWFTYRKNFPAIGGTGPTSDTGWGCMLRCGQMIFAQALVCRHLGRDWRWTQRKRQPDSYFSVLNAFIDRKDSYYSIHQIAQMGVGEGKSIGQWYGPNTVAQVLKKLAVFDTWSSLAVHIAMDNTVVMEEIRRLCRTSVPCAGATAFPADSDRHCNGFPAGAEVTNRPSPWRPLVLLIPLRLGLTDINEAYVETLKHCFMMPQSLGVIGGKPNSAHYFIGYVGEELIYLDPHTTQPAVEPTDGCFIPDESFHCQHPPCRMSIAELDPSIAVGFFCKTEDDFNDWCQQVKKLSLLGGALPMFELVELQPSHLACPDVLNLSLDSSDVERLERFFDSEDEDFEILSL
F508del corr – F508del CFTR correction, initial screen, CFBE line, single point; 0.36% of 350,000 active; AID 720511, 2013; CFBE cells, YFP halide quenching; stimulated with forskolin plus potentiator P3; % fluorescence drop versus neutral controls; activity (quench increase), % at 7.58 µM;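 active = mean added fluorescence quench of at least 8% versus neutral control, with both replicates also reaching 8%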;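 also: cells transiently co-express mutant CFTR-F508del with the halide-sensitive YFP; corrector assay measuring rescue of mutant channel to the surface after 24 h compound exposure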
SKN-1 block – suppressors of acrylamide-induced Pgst-4::GFP reporter in worms, primary screen, SKN-1 inhibitor project, whole organism, uHTS, GFP/RFP fluorescence ratio, strain VP596. C. elegans VP596 Pgst-4::GFP/RFP ratio, 24 h. inhibition, % at 21.8 µM. 0.49% of 360,000 active. AID 624304, 2012;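 active = interference check ratio from 0.5 to 1.5 plus GFP to RFP signal ratio inhibition reaching or exceeding a fixed threshold, cut at about 30% in these data, passing the limit was not always enough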
CendR NRP1 mod – modulators of CendR peptide binding to NRP-1, primary screen, biochemical, fluorescence polarization, uHTS | AID 602438, 2012 | FAM-RPARPAR peptide binding to NRP-1 | 0.85% of 360,000 active | inhibition, % at 25 µM;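 active = inhibition or corrected inhibition above about 18%, plus a signal ratio from 0.5 to 1.5, limit read from the data, passing the limit was not always enough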
MPTP inh – mitochondrial permeability transition pore inhibitors, primary screen, biochemical, isolated mouse mitochondria, absorbance. Ca2+ swelling absorbance, 30 min. inhibition, % at 10 µM. 1.4% of 360,000 active;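 active = inhibition of 50% or more, scaled per plate between neutral and stimulator controls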;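 also: 0% = DMSO wells given calcium and 100% = 1 mM EGTA wells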
Numbers without * were called inactive; / = no result given.

SMILES | ATG4B inh | F508del corr | SKN-1 block | CendR NRP1 mod | MPTP inh
O=C(CN(C(=O)CNC(=O)c1ccco1)c1ccc2c(c1)OCCO2)NC1CCCC1 | -8 | 4 | -13 | 21* | 2
O=C(COc1ccc(S(=O)(=O)NC2CCCCC2)cc1)NCC1CCCO1 (stereo not drawn) | -2 | / | 5 | -8 | -1
Cc1ccccc1NC(=O)CSC1=C(C#N)C(c2ccsc2)CC(=O)N1 (stereo not drawn) | 0 | / | 38* | 10 | 0
Cc1c(S(=O)(=O)N2CCCC(C(=O)O)C2)cnn1C (stereo not drawn) | -6 | -2 | 4 | 22* | 0
COCC(=O)N1CC2(CN[C@@H](CO)c3c2c2ccc(OC)cc2n3C)C1 | / | 1 | / | / | /
NC1=CC(=O)C(=O)c2ccccc21 | -12 | -4 | 8 | 29* | 3
C[C@H](CO)N1C[C@H](C)[C@H](CN(C)C(=O)NC2CCCCC2)Oc2ncc(-c3cc4ccccc4o3)cc2C1=O | / | 8.7* | / | / | /
CN1c2ccc(Br)cc2[C@H]2[C@H](CCN2S(=O)(=O)c2cccc(F)c2)[C@H]1CO | / | 4 | / | / | /
CC(C)CC(C(=O)NC(=O)NCc1ccccc1)N1C(=O)c2ccccc2C1=O (stereo not drawn) | 4 | / | -23 | -9 | 1
COc1ccc(C2C3=C(N=C4SCC(=O)N42)c2ccccc2CC3)cc1OC (stereo not drawn) | -4 | 1 | 48* | -17 | 0
O=C(c1cn[nH]c1)N1CCc2c([nH]c3ccccc23)C1c1c(F)cccc1Cl (stereo not drawn) | 31 | -1 | 1 | 40* | 0
CCCNC(=O)N(C)C[C@H]1Oc2cc(C#Cc3cccc(F)c3)ccc2S(=O)(=O)N([C@H](C)CO)C[C@@H]1C | / | 1 | / | / | /
O=C(NCC1CCCCC1)[C@H]1[C@H](CO)[C@H]2Cn3c(ccc(-c4ccc(F)cc4)c3=O)[C@@H]1N2 | / | 0 | / | / | /
C[C@@H]1CCCCO[C@H](CN(C)S(=O)(=O)c2cn(C)cn2)[C@H](C)CN([C@@H](C)CO)C(=O)c2cc(NC(=O)CCCCCC(=O)Nc3ccccc3N)ccc2O1 | / | -2 | / | / | /
Cc1ccc(NS(=O)(=O)c2ccc(C(=O)NCc3cccnc3)cc2)cc1 | -2 | 2 | 6 | 21* | 0
Oc1ccc(C[C@@H]2CNCCN2CC2CCCCC2)cc1 | 7 | -1 | 6 | 13 | 3
CC(C)C(=O)N(c1ccc2oc(=O)sc2c1)S(=O)(=O)c1ccccc1 | -1 | 6 | 3 | -12 | 3
NS(=O)(=O)c1ccc(N/N=C/c2cn(-c3ccccc3)nc2-c2cccs2)cc1 | 11 | / | 6 | 30* | 2
CC(=O)Nc1cc(C(=O)N2CCc3ccccc3C2)ccc1Sc1ccc(F)cc1 | 24 | / | -13 | -1 | 4
O=c1c(O)c(-c2cccs2)oc2ccc(Cl)cc12 | -8 | 53* | 5 | -104 | 29
O=C(Nc1ccc(F)cc1)N[C@H]1CC[C@@H](CCNS(=O)(=O)c2ccccc2F)O[C@H]1CO | / | 0 | / | / | /
Cc1ccccc1S(=O)(=O)N1CC(=O)N2[C@H](C1)[C@H](c1ccc(C#CCN(C)C)cc1)[C@@H]2CO | / | -1 | / | / | /
Cc1cnccc1CNC(=O)CC1C(=O)NCCN1CC(C)(C)C (stereo not drawn) | 6 | 3 | 20 | 26* | 1
CCc1ccc(NS(=O)(=O)c2c(C(=O)N3CCCCCC3)c(C)n(C)c2C)cc1 | -2 | -1 | 5 | 28* | 0
Cc1ccc(S(=O)(=O)N[C@H]2CC[C@H](CCn3cc(-c4ccccc4F)nn3)O[C@@H]2CO)cc1 | / | -8 | / | / | /
SMILES | ATG4B inh | F508del corr | SKN-1 block | CendR NRP1 mod | MPTP inh
Cc1cc(Nc2ccc(Cl)cc2)n(-c2ccccc2)n1 | 34 | / | -18 | -1 | -1
COc1ccccc1S(=O)(=O)N[C@@H]1CC[C@@H](CC(=O)NCc2cc(F)cc(F)c2)O[C@H]1CO | / | -5 | / | / | /
O=C(Nc1sc2c(c1C(=O)c1ccc(Cl)cc1)CCCC2)c1cccnc1 | 1 | / | 35* | 0 | 5
Cn1c(N/N=C/c2ccccc2)nc2sc3c(c2c1=O)CCC3 | -20 | / | 48* | 0 | 0
Cc1ccc(NC(=O)COC(=O)c2ccccc2Cl)cc1S(=O)(=O)N(C)C | -11 | 2 | -10 | 0 | -1
COc1cccc(Nc2nc(-c3sc(NC(=O)CC(C)C)nc3C)cs2)c1 | 6 | 4 | 17 | -17 | 0
O=C(CSc1ccc(Cl)cc1)N1CCN(c2c(Cl)cccc2[N+](=O)[O-])CC1 | 39 | / | -2 | -2 | 3
Cc1ccc(Cl)cc1N1CCN(C(=O)c2cn(C)c(=O)c3c2c2ccccc2n3C)CC1 | 11 | 10* | 4 | -6 | -3
CN1C(=O)c2cc(NC(=O)c3cccc(C(F)(F)F)c3)ccc2OC[C@@H]2O[C@H](CC(=O)NCCN3CCCC3)CC[C@H]21 | / | -1 | / | / | /
O=C(C[C@H]1CC[C@@H]2[C@H](COC[C@H](O)CN2Cc2ccc(Oc3ccccc3)cc2)O1)N1CCc2ccccc2C1 | / | 11* | / | / | /
COCC(=O)N1CC2(CCN(C(=O)c3ccccn3)CC2)c2c(n(C)c3cc(OC)ccc23)[C@@H]1CO | / | 1 | / | / | /
O=C(NCCN1CCN(C(=O)c2cccc(OC(F)F)c2)CC1)c1cccc(OC(F)F)c1 | -14 | 0 | 4 | 22* | 0
Cc1ccc(NS(=O)(=O)c2ccc(-c3cnc(C4CC4)o3)cc2)cc1 | -19 | 7 | -7 | 4 | 1
CC1=C(O)C(=O)C(C2=C(O)C(=O)C(C)=C(O)C2=O)=C(O)C1=O | -34 | -3 | 13 | -50 | -2
CC1(OC(=O)c2cccs2)C(=O)C=C2C=C3CCCN3C=C2C1=O (stereo not drawn) | 0 | / | 8 | 41* | 3
C=C1C(=O)[C@]23C[C@H]1CC[C@H]2[C@]1(C)[C@@H](OC(C)=O)CC[C@@](C)(C(=O)O)[C@H]1C[C@@H]3O | / | 8.6* | 1 | 11 | 0
NC(=S)NN=Cc1nccc2c(N)cccc12 | / | 13* | 13 | 7 | 2
Cc1noc(C)c1CSc1nc2ccccc2c(=O)n1-c1ccccc1 | 54* | / | 19 | 3 | 4
COc1ccc(CNc2n[nH]c(NCc3ccc(OC)c(OC)c3)n2)cc1OC | 4 | / | -2 | 20* | -2
CC(=O)NCCn1ccc2ccccc21 | 2 | / | -19 | 32* | -1
CN1CCC(=NNC(=O)c2ccco2)CC1 | 1 | / | 11 | 36* | -2
c1ccc(-c2csc(Nc3ccc4c(c3)OCO4)n2)cc1 | / | -2 | 5 | 24* | 2
O=S(=O)(Cc1ccccc1)NCC[C@@H]1CC[C@H](NS(=O)(=O)c2ccccc2)[C@H](CO)O1 | / | 6 | / | / | /
CN1CCN(C(=O)C[C@@H]2CC[C@H]3[C@@H](COC[C@H](O)CN3Cc3cccc(F)c3)O2)CC1 | / | 0 | / | / | /
